Source: the supplement of paper PMC11732987, “Enantioselective OTUD7B fragment discovery through chemoproteomics screening and high-throughput optimisation” (Communications Chemistry, 2025)

Legend:
Assay in all cases: log2 ratio of Biotin-Ahx-Ub-VS probe labelling (fragment/DMSO); higher = less target engagement (more negative = stronger competition), active = hit call of the paper (q ≤ 0.05, log2 ratio ≤ -1)
Conditions in all cases: compound concentration: 200 uM; treatment time: 3 h
OTUD6B = biological target: T1, OTUD6B (UniProt Q8N6M0)
T1 sequence (whole entry): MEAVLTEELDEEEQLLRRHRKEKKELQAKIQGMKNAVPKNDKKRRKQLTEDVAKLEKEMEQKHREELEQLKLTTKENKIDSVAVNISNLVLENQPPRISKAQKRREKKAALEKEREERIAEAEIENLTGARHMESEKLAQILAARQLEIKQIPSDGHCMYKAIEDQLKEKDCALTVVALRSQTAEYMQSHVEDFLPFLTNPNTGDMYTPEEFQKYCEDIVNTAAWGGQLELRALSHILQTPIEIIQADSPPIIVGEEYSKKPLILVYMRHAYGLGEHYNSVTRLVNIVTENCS
In short: (§1)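 Global-median-normalised Spectronaut label-free quantities were compared by unpaired t-test, and values are average log2 ratios of fragment over vehicle. Only proteins with ≥2 unique peptides were used. HEK293T lysate (495 µg per sample) was treated in triplicate with fragment at 200 µM or vehicle for 3 h and then with Biotin-Ahx-Ub-VS at 0.5 µM final for 1 h. Labelled DUBs were then NeutrAvidin-enriched, digested with LysC and trypsin, and run by diaPASEF LC-MS/MS.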

OTUD7B = biological target: T2, OTUD7B (UniProt Q6GQQ9)
T2 sequence (whole entry): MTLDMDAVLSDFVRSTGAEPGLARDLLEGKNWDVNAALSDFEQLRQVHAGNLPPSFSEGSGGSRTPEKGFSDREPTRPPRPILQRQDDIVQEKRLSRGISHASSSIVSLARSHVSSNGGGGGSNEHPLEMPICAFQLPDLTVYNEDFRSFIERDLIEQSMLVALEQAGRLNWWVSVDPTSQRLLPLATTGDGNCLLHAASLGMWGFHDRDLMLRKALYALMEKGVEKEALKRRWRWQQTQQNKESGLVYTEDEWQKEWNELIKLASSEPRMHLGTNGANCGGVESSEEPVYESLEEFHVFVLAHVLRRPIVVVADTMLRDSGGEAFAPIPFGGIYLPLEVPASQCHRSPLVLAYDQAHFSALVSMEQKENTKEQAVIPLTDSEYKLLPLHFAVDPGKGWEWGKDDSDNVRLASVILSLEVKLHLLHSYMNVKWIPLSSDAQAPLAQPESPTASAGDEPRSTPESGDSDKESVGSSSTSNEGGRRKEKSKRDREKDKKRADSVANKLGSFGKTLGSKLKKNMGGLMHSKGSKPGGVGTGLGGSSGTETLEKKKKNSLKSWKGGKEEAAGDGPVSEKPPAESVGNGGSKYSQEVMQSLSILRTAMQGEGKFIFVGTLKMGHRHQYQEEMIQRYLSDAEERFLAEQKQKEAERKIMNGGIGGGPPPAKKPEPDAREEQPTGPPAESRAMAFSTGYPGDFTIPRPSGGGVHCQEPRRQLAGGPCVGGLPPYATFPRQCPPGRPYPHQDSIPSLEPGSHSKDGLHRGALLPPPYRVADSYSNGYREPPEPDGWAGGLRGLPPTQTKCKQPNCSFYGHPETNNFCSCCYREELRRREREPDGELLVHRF
In short: as §1

PRPF8 = PRPF8 (UniProt Q6P2Q9)
In short: as §1

PSMD7 = biological target: T3, PSMD7 (UniProt P51665)
T3 sequence (whole entry): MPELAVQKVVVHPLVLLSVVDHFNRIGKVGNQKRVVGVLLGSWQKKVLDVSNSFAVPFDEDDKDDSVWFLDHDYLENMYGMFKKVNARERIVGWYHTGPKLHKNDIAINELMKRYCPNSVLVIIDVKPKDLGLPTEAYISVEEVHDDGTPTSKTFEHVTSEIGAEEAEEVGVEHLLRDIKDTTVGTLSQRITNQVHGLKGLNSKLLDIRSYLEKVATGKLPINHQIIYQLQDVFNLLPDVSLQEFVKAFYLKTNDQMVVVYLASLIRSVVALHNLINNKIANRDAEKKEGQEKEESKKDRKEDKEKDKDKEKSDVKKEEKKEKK
In short: as §1

UCHL1 = UCHL1 (UniProt P09936)
In short: as §1

UCHL3 = biological target: T4, UCHL3 (UniProt P15374)
T4 sequence (whole entry): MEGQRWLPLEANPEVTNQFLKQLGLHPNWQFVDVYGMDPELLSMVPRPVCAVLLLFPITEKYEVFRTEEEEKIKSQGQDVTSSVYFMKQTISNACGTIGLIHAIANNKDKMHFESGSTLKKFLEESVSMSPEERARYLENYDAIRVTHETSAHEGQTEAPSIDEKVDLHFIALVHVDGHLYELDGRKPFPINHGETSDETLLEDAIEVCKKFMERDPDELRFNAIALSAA
In short: as §1

UCHL5 = biological target: T5, UCHL5 (UniProt Q9Y5K5)
T5 sequence (whole entry): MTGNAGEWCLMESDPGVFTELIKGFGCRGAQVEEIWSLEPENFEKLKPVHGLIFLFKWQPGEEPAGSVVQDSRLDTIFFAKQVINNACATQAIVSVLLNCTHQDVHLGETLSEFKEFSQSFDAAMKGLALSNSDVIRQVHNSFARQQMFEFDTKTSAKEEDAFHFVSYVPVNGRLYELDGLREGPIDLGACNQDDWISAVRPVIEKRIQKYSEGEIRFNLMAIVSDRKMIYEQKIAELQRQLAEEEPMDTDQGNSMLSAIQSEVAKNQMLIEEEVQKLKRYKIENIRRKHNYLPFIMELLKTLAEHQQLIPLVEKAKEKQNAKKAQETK
In short: as §1

USP10 = USP10 (UniProt Q14694)
In short: as §1

USP15 = biological target: T6, USP15 (UniProt Q9Y4E8)
T6 sequence (whole entry): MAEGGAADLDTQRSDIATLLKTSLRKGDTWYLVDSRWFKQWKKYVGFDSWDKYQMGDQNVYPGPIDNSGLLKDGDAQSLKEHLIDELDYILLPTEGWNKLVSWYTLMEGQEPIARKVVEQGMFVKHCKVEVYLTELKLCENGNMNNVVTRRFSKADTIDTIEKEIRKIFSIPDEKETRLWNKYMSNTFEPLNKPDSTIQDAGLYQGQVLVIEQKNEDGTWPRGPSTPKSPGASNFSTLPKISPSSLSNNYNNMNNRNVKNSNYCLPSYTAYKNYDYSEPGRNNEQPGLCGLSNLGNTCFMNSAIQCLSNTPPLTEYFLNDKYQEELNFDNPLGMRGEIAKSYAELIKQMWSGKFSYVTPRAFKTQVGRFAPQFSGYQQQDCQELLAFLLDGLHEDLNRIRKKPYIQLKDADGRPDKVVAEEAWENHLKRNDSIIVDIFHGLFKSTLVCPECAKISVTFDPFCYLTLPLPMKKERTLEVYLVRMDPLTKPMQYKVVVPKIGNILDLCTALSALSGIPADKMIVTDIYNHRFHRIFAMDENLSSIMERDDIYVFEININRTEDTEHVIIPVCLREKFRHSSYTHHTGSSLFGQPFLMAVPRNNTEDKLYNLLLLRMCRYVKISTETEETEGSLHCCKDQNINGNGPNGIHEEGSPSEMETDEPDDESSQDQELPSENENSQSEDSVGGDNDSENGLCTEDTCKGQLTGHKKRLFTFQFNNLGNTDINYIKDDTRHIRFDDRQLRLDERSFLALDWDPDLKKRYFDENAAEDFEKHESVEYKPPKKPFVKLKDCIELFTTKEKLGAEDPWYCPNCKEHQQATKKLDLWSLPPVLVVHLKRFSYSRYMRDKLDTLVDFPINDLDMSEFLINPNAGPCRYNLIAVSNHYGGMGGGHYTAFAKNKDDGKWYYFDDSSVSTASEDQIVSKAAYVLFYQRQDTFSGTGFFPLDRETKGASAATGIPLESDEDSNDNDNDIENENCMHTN
In short: as §1

Measured: log2 ratio of Biotin-Ahx-Ub-VS probe labelling

Chain of USP10 (Q14694 whole entry): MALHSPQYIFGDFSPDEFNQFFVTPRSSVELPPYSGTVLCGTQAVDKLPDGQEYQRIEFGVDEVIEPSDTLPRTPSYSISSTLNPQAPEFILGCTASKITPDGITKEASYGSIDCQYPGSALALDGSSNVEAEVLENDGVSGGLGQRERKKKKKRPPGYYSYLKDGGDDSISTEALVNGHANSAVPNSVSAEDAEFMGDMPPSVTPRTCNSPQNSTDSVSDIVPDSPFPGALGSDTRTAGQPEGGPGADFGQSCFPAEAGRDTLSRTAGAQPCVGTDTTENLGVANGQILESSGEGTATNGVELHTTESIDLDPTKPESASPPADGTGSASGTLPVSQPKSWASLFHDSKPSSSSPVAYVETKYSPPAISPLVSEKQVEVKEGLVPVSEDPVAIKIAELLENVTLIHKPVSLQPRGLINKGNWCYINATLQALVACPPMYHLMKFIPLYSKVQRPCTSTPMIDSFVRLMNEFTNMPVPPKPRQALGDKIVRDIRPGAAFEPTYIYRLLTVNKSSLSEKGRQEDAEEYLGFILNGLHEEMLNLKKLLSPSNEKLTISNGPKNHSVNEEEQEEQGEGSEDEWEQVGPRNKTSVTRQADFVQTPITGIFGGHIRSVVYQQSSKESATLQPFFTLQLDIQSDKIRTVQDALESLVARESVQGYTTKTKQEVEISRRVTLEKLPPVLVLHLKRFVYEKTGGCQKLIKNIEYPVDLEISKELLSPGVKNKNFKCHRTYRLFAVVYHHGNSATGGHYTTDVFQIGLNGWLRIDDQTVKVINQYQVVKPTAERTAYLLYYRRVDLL
Chain of UCHL1 (P09936 whole entry, looked up): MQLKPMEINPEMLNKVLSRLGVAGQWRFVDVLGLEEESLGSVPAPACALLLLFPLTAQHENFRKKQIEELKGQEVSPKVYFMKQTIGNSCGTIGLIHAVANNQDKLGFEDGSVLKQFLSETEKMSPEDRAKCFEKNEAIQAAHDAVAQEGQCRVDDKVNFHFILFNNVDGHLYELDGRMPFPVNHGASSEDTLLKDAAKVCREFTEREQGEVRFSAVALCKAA

Cc1nc(-c2cccc(NC(=O)CCl)c2)cs1
inactive: OTUD6B -0.247 | OTUD7B -0.69 | PRPF8 0.052 | PSMD7 -0.167 | UCHL1 -0.133 | UCHL3 -0.844 | UCHL5 -0.43 | USP10 -0.202 | USP15 -0.235
